Results filed as inconclusive are left out. Values without a mark were called inactive. Calls of active or inactive are those of the source. Calls follow the shape of the dose curve; as a rule, active = well fitted cell-killing curve with a large enough effect in the repeat runs; inconclusive = weak or mixed curves; inactive = no such curve, though single readings can be large or run the other way.
% is scaled to controls: 0 for no effect and ±100 for the full control effect.

This assay in a line: qHTS assay to identify small molecule agonists of the peroxisome proliferator-activated receptor delta (PPARd) signaling pathway - cell viability counter screen (AID 743211). Also: nearly all actives have a fitted effect of over 55% in size. Conditions: PPARd-bla HEK293H viability, CellTiter-Glo luminescence, 17 h; series mostly up to 62.6 µM. The text has this: U.S. Tox21 Program National Center for Advancing Translational Sciences [NCATS] NIH Chemical Genomics Center [NCGC] U.S. Environmental Protection Agency [EPA] National Institutes of Environmental Health Sciences [NIEHS] National Toxicology Program [NTP] U.S. Food and Drug Administration [FDA] Tox21 Assay Overview: The peroxisome proliferator-activated receptors (PPARs) are lipid-activated transcription factors of the nuclear receptor superfamily with three distinct subtypes namely PPAR alpha, PPAR delta (PPARd) and PPAR gamma. All these subtypes heterodimerizes with Retinoid X receptor (RXR) and have different physiological functions. […] To identify the compounds that activate PPAR-delta signaling, GeneBLAzer PPAR delta UAS-bla HEK293H cell line (Invitrogen, Carlsbad, CA, USA) containing a beta-lactamase reporter gene under the control of an Upstream Activator Sequence (UAS) was used to screen the Tox21 compound library. The cytotoxicity of the Tox21 compound library against the PPARd-bla cell line was tested in parallel by measuring the cell viability using CellTiter-Glo assay (Promega, Madison, WI) in the same wells.
Tox21 Assay Protocol Summary: PPARd-bla cells were dispensed at 3000 cells/6uL/well in 1536-well black wall/clear bottom plates using a Multidrop Combi (Thermo Fisher Scientific, Waltham, MA) dispenser. After the assay plates were incubated at 37 C and 5% CO2 for 5 h, 23 nL of compounds dissolved in DMSO, positive controls or DMSO only was transferred to the assay plate by a Pintool station (Kalypsys, San Diego, CA). The assay plates were incubated at 37C for 17 h. After 1 uL of LiveBLAzerTM B/G FRET substrate was added using a Bioraptr Flying Reagent Dispenser (FRD) workstation (Beckman Coulter, Indianapolis, IN, USA), the plates were incubated at room temperature for 2 h, and fluorescence intensity was measured by an Envision plate reader (PerkinElmer, Shelton, CT). For cell viability readout that measures cytotoxicity, 3 ul/well of CellTiter-Glo reagent was added into the assay plates using a Bioraptr FRD. After 30 min incubation at room temperature, the luminescence intensity in the plates was measured using a ViewLux plate reader (PerkinElmer).
Consider `CCOC(=O)[C@H](CCc1ccccc1)N[C@H]1CS[C@H](c2cccs2)CN(CC(=O)O)C1=O`, for which the call was inactive.
Still for that read-out and setting: the value for `CCCCCCCCCCCC(C)=O` was “inactive”.
The same measure, in the same setting: the value for `CC1(C)CC(N)CC(C)(C)N1` was “inactive”; that for `CC/C=C/CCCCCCCCCCOC(C)=O` was “inactive”; that for `C=C(C)C(=O)OCCCC` was “inactive”.
`CN1C(CCl)Nc2cc(Cl)c(S(N)(=O)=O)cc2S1(=O)=O` (stereo not given): the molecule was classed as inactive.
`C[C@@H]1NC(=O)[C@@H](N)CNC(=O)[C@H](C2CCNC(N)=N2)NC(=O)/C(=C/NC(N)=O)NC(=O)[C@H](CNC(=O)C[C@@H](N)CCCN)NC1=O` (stereo not given in full): the activity change, negative = cytotoxicity was 14.7% [at 0.55 µM].
In the case of `N=C(N)S(=O)O`, the result was inactive.
As for `CN(C)CCc1c[nH]c2ccc(C[C@H]3COC(=O)N3)cc12`, the result was inactive.
Turning to `BrCCOc1ccccc1`, the outcome was inactive.
Consider `CCCCCCCCCCCCCCCC/C=C/C1CC(=O)OC1=O` (stereo not given), for which the result was inactive.
Consider `COCc1nnc(-c2ccc[n+]([O-])c2)n1-c1c(Cl)c(Cl)cc2[nH]c(=O)c(=O)[nH]c12`, for which the outcome was inactive.
As for `CCOC(=O)CC(C(C)=O)C(C)=O`, the result was inactive.
Still for that read-out and setting: for `NS(=O)(=O)c1cc2c(cc1C(F)(F)F)NCNS2(=O)=O` the value was “inactive”.
Take `O=c1c(O)c(O)c1=O`: the result was inactive.
On the same count and under the same terms, for `CCN(CC)CC` the value was “inactive”; for `O=C1CCCc2c(O)cccc21`, “inactive”.
On to `CCCCCC(=O)CC`, for which the molecule was called inactive.
For `Cc1ccc(O)c([N+](=O)[O-])c1`, the outcome was inactive.
Same read-out and setting: for `Cc1ccc(N)nc1` the value was “inactive”.
Same read-out and setting: for `CC(O)C(CO)C(C)O` (stereo not given) the value was “inactive”; for `COc1ccc2cc(CCC(C)=O)ccc2c1`, “inactive”; for `C=CCOC(=O)CCCCCCCC`, “inactive”.
Take `C[C@@H]1CC[C@@]2(OC1)O[C@H]1C[C@H]3[C@@H]4CC[C@H]5C[C@@H](O)CC[C@]5(C)[C@H]4CC(=O)[C@]3(C)[C@H]1[C@@H]2C`: the activity change, negative = cytotoxicity was 5.8% [at 5.95 µM].
As to `CC[N+](C)(CC)CC`, the result was inactive.
The same measure, in the same setting: the value for `O=C(OOC(=O)c1ccccc1)c1ccccc1` was “inactive”; that for `CCCCCCCCS(=O)(=O)O` was “inactive”.
Still for that read-out and setting: for `C=COCCCCO` the value was “inactive”.
`CN(C)CCCN(C)C`: the activity change, negative = cytotoxicity was -3.03% [at 5.95 µM].
Regarding `CNCCc1ccccn1`, the result was inactive.
For `CC(=O)Nc1ccc(S(=O)(=O)Nc2cc(C)on2)cc1`, the outcome was inactive.
On the same count and under the same terms, the value for `CCN1CCN(C(=O)N[C@@H](C(=O)N[C@@H]2C(=O)N3C(C(=O)O)=C(CSc4nnnn4C)CS[C@H]23)c2ccc(O)cc2)C(=O)C1=O` was “inactive”.
On the same count and under the same terms, the value for `CC/C=C\CCOC(=O)c1ccccc1` was “inactive”; that for `CCCCN=C(N)N=C(N)N` was “inactive”; that for `C/C=C(\C)C=O` was “inactive”.
For the molecule `CCCCCCCCCCCCCCCCN(C)C`, the activity change, negative = cytotoxicity was 1.19% [at 5.95 µM].
For `CCCCC(CC)COC(=O)CC#N` (stereo not given), the molecule was called inactive.
As for `O=Cc1ccc(C(=O)O)cc1`, the result was inactive.
`O=Cc1ccccc1S(=O)(=O)O`: the outcome was inactive.
Still for that read-out and setting: the value for `COc1cc(NS(=O)(=O)c2ccc(N)cc2)ncn1` was “inactive”.

The record behind these values is PubChem BioAssay (Tox21).
